Assay [1] can be described thus: Human pregnane X receptor (PXR) small molecule agonists, qHTS cell viability counter screen (AID 1346977). Note: nearly all actives have a fitted effect of over 50% in size. The note with it: PXR-Luc HepG2 viability, CellTiter-Fluor, 24 h; series mostly up to 92.4 µM. The method, boiled down: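 HepG2 cells stably carrying the PXR-Luc reporter are cultured with 5% charcoal-stripped FBS and treated with compounds for 24hr. CellTiter-Fluor is added at 23hr and fluorescence is read after 1hr.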

The nature of assay [2]: Caspase-3/7 induction in HepG2 cells by small molecules, qHTS assay (AID 1346978). Note: nearly all actives have a fitted effect of over 15% in size. The note with it: HepG2 caspase-3/7 activation, Caspase-Glo luminescence, 17 h; series mostly up to 92.4 µM. The method, boiled down:
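Wild-type HepG2 cells (2,000/well) were settled 5 h at 37 C, 5% CO2, then exposed to compounds in DMSO for 17 h. Caspase-3/7 activity was read by luminescence 30 min after adding Caspase-Glo 3/7 reagent at room temperature.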

The nature of assay [3]: Caspase-3/7 induction in CHO-K1 cells by small molecules, qHTS cell viability counter screen (AID 1346979). Note: nearly all actives have a fitted effect of over 35% in size. The note with it: CellTiter-Fluor fluorescence, 17 h; series mostly up to 92.4 µM. The procedure, abridged:
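Seeding: 1,500 CHO-K1 cells/well. Rest: 5hr, 37C. Treatment: compounds in DMSO, 16hr. Read: CellTiter-Fluor, 1hr, fluorescence.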

Assay [4] in a line: Caspase-3/7 induction in CHO-K1 cells by small molecules, qHTS assay (AID 1346980). Note: nearly all actives have a fitted effect of over 15% in size. The note with it: CHO-K1 caspase-3/7 induction, Caspase-Glo luminescence, 17 h; series mostly up to 92.4 µM. The procedure, abridged: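 Wild-type cells were seeded at 1,500 per well and settled 5 hr at 37 C, 5% CO2, then exposed to DMSO-dissolved compounds for 17 hr. Caspase-Glo 3/7 reagent was added, and luminescence was read after 30min at room temperature.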

Assay [5] has as its target Nuclear receptor subfamily 1 group I member 2 (Homo sapiens) (UniProt O75469). The experiment in a line: Human pregnane X receptor (PXR) small molecule agonists, qHTS assay (AID 1346982). Note: nearly all actives have a fitted effect of over 35% in size. The note with it: PXR-Luc HepG2, CYP3A4 luciferase reporter, 24 h; series mostly up to 92.4 µM. The method, boiled down:
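Luciferase signal from ONE-Glo (30 min, room temperature) measured activation of hPXR-driven CYP3A4 reporter expression in PXR-Luc HepG2 cells treated with compounds for 24 hr at 37 C.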

Assay [6] has as its target Cytochrome P450 2D6 (Homo sapiens) (UniProt P10635). The experiment in a line: Cytochrome P450 Family 2 Subfamily D Member 6 (CYP2D6) small molecule antagonists: luciferase reporter qHTS assay (AID 1671196). Note: nearly all actives have a fitted effect of over 50% in size. The note with it: P450-Glo CYP2D6 enzyme assay, luciferin luminescence, 1 h; series mostly up to 115 µM. The method, boiled down:
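Read-out is luminescence from luciferin formed by CYP2D6 turnover of a proluciferin substrate, recorded as relative luminescence units. Reactions ran 1 h at room temperature after NADPH regeneration solution was added.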

In assay [7] the target is Cytochrome P450 2C19 (Homo sapiens) (UniProt P33261). The experiment in a line: Cytochrome P450 Family 2 Subfamily C Member 19 (CYP2C19) small molecule antagonists: luciferase reporter qHTS assay (AID 1671197). Note: nearly all actives have a fitted effect of over 65% in size. Note: potency is the fitted concentration of half-maximal effect. The note with it: P450-Glo CYP2C19 enzyme, luciferin luminescence, 1 h; series mostly up to 115 µM. The method, boiled down: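 Enzyme-substrate mix with proluciferin substrate (P450-Glo CYP2C19 system) preincubated with compounds 10 min at room temperature; NADPH regeneration solution added, 37C for 1 h; detection reagent stops reaction, luminescence read after 20 min. Ketoconazole positive control.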
Sequence of Cytochrome P450 2C19 (Homo sapiens) (P33261 whole entry, looked up): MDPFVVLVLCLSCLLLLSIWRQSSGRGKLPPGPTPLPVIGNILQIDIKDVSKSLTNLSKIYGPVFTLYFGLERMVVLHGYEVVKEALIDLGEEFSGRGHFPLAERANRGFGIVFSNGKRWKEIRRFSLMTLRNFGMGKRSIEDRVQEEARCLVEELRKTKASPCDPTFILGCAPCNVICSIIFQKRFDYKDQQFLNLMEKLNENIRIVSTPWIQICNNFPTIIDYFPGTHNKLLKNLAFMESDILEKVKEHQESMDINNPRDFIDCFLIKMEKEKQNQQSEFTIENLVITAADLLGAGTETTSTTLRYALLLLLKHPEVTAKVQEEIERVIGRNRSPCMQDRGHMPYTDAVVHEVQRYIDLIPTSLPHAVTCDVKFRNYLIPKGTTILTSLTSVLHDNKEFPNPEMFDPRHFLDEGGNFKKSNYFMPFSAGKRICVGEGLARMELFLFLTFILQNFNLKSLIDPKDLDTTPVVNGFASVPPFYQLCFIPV

Assay [8] has as its target Cytochrome P450 1A2 (Homo sapiens) (UniProt P05177). Briefly: Cytochrome P450 Family 1 Subfamily A Member 2 (CYP1A2) small molecule antagonists: luciferase reporter qHTS assay (AID 1671199). Note: nearly all actives have a fitted effect of over 50% in size. Note: potency is the fitted concentration of half-maximal effect. The note with it: P450-Glo CYP1A2 enzyme, luciferin luminescence, 1 h; series mostly up to 53 µM. The method, boiled down:
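P450-Glo CYP1A2, 1536-well qHTS: enzyme/proluciferin substrate + cpd (DMSO), 10 min RT; NADPH regen, 1 h RT; detection reagent, 20 min; luminescence, RLU.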

Assay [9] deals with Voltage-gated inwardly rectifying potassium channel KCNH2 (Homo sapiens) (UniProt Q12809). Briefly: Human Ether-a-go-go-Related Gene (hERG) channel small molecule antagonists: fluorescence cell-based qHTS assay (AID 1671200).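 Note: hERG-expressing U2OS cells given a thallium stimulus after FluxOR II dye loading; nearly all actives have a fitted effect of over 50% in size.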 The note with it: hERG-U2OS cells, FluxOR thallium flux fluorescence; series mostly up to 76.8 µM. The method, boiled down:
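First, 1000 cells per well are seeded and cultured overnight at 37 C. Next, FluxOR II dye is loaded for 1 h at room temperature, protected from light. After 10 more minutes, stimulus is added and fluorescence is read.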

For assay [10], the target named is Cytochrome P450 3A4 (Homo sapiens) (UniProt P08684). The experiment in a line: Cytochrome P450 Family 3 Subfamily A Member 4 (CYP3A4) small molecule antagonists: luciferase reporter qHTS assay (AID 1671201). Note: nearly all actives have a fitted effect of over 50% in size. Note: potency is the fitted concentration of half-maximal effect. The note with it: P450-Glo CYP3A4 enzyme, luciferin luminescence, 1 h; series mostly up to 115 µM. The method, boiled down:
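Enzyme and proluciferin substrate are mixed with test chemicals for 10 min, then NADPH regeneration system drives turnover for 1 h at room temperature. A detection reagent halts the reaction; luminescence after 20 min gives relative activity.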

Assay [11] is described as follows: Caspase-3/7 induction in HepG2 cells by small molecules, qHTS cell viability counter screen (AID 1346981). Note: nearly all actives have a fitted effect of over 30% in size. The note with it: CellTiter-Fluor fluorescence, 17 h; series mostly up to 92.4 µM. The procedure, abridged: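 HepG2, WT, 2,000 cells/well; 5 hr pre-incubation 37 C/5% CO2; compound pin-transferred from DMSO; 16 hr exposure; CellTiter-Fluor, 1 hr; fluorescence read.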

The target of assay [12] is Cytochrome P450 2C9 (Homo sapiens) (UniProt P11712). The experiment in a line: Cytochrome P450 Family 2 Subfamily C Member 9 (CYP2C9) small molecule antagonists: luciferase reporter qHTS assay (AID 1671198). Note: nearly all actives have a fitted effect of over 50% in size. Note: potency is the fitted concentration of half-maximal effect. The note with it: P450-Glo CYP2C9 enzyme assay, luciferin luminescence; series mostly up to 115 µM. The procedure, abridged: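 CYP2C9 activity was measured with a P450-Glo proluciferin substrate. Enzyme–substrate mix was held with compound for 10 min at room temperature, then NADPH regeneration solution was added for 1 h at 37C. Luciferin product was read as luminescence.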
Sequence of Cytochrome P450 2C9 (Homo sapiens) (P11712 whole entry, looked up): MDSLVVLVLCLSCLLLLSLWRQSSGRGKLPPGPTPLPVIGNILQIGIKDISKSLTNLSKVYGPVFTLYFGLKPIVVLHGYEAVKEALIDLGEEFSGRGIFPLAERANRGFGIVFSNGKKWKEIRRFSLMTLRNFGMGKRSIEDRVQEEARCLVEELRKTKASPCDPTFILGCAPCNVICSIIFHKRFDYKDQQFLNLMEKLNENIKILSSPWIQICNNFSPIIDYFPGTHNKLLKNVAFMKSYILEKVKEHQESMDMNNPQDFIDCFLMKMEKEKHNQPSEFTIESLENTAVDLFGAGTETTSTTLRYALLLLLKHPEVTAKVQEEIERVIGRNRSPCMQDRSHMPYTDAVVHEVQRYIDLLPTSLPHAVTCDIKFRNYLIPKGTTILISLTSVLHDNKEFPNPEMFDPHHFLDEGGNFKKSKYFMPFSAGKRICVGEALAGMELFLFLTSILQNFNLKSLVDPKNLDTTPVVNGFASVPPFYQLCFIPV

For assay [13], the target named is Nuclear receptor subfamily 1 group I member 2 (Rattus norvegicus) (UniProt Q9R1A7). Briefly: Rat pregnane X receptor (rPXR) activation by small molecules, qHTS assay (AID 1346983). Note: nearly all actives have a fitted effect of over 20% in size. The note with it: rPXR luciferase reporter cells, One-Glo luminescence, 24 h; max activation: hits give high values. The procedure, abridged: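 Cell-based rPXR luciferase reporter assay, 2,000 cells per well, rested 5hr at 37 C before compound addition in DMSO, then 24 hr at 37 C. One-Glo reagent was added and luminescence read after 30 min at room temperature.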
Sequence of Nuclear receptor subfamily 1 group I member 2 (Rattus norvegicus) (Q9R1A7 whole entry, looked up): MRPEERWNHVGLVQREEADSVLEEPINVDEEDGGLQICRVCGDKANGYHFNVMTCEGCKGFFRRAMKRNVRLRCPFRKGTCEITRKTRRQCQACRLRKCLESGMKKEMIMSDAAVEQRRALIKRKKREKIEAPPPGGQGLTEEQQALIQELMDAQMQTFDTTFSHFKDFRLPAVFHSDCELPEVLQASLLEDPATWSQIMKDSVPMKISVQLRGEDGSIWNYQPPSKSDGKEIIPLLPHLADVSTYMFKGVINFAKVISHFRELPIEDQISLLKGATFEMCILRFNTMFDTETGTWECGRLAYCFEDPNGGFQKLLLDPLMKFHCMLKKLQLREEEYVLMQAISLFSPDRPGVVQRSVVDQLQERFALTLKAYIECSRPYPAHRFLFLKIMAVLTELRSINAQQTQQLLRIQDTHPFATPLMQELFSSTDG

The target in assay [14] is Nuclear receptor subfamily 1 group I member 2 (Homo sapiens) (UniProt O75469). Briefly: CYP3A4 induction through human pregnane X receptor (PXR) by small molecules, qHTS assay (AID 1346984). Note: nearly all actives have a fitted effect of over 40% in size. The note with it: DPX-2 HepG2 PXR, CYP3A4-luciferin luminescence, 24 h; series mostly up to 46.1 µM. The procedure, abridged:
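Luminescence readout: luciferase signal after One-Glo (30 min, room temperature), following 3 h at 37C with 3uM final Luciferin-IPA P450 substrate. Cells were DPX-2 (HepG2, PXR/CYP3A4-luc co-transfected) dosed for 24 h.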

Assay [15] shares this target. Briefly: Human pregnane X receptor (PXR) activation by small molecules, qHTS assay (AID 1346985). Note: nearly all actives have a fitted effect of over 40% in size. The note with it: DPX-2 HepG2 CYP3A4-luciferase, 24 h; series mostly up to 38.3 µM. The procedure, abridged: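 DPX-2 cells (HepG2 co-transfected with a PXR response element and a CYP3A4-promoter luciferase construct) were seeded at 2,000 per well, rested 5 hr at 37C, then exposed to DMSO-dissolved compounds for 24 hr. Activation was read as luciferase luminescence.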

Unmarked numbers belong to inactive results. Results filed as inconclusive are left out. Calls of active or inactive are those of the source. Calls come from the whole dose curve; as a rule, active = well fitted curve in the direction sought with a large enough effect in the repeat runs; inconclusive = weak or mixed curves; inactive = no such curve, though single readings can be large; an effect the other way counts as inactive or inconclusive.
% is set by controls: 0 for no effect and ±100 for the full control effect.

Sequence of Cytochrome P450 3A4 (Homo sapiens) (P08684 whole entry, looked up): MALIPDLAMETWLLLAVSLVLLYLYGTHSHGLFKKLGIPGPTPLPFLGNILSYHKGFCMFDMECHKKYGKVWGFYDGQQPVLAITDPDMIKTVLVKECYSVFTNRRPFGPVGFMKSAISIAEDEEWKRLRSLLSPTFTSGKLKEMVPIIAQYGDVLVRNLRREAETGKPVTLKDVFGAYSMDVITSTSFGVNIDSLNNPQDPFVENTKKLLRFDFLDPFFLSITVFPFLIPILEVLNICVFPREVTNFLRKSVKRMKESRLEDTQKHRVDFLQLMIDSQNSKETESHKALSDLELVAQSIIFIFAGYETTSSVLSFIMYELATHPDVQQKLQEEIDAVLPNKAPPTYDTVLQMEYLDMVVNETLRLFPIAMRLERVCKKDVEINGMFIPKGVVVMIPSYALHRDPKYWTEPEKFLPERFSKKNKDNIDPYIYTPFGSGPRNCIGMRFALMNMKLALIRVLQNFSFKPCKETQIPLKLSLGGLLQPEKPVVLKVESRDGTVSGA
Sequence of Nuclear receptor subfamily 1 group I member 2 (Homo sapiens) (O75469 whole entry, looked up): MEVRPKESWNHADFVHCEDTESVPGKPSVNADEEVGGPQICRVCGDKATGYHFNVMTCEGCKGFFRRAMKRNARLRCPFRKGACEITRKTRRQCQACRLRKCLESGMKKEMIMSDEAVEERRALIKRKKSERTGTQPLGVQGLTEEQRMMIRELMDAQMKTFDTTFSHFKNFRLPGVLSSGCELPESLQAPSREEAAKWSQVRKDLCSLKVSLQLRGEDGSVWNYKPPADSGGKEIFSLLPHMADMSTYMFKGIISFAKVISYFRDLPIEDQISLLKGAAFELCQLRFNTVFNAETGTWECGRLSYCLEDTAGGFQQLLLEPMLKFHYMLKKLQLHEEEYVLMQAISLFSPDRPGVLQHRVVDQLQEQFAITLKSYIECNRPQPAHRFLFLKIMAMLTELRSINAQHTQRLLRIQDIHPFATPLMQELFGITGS
Sequence of Cytochrome P450 2D6 (Homo sapiens) (P10635 whole entry, looked up): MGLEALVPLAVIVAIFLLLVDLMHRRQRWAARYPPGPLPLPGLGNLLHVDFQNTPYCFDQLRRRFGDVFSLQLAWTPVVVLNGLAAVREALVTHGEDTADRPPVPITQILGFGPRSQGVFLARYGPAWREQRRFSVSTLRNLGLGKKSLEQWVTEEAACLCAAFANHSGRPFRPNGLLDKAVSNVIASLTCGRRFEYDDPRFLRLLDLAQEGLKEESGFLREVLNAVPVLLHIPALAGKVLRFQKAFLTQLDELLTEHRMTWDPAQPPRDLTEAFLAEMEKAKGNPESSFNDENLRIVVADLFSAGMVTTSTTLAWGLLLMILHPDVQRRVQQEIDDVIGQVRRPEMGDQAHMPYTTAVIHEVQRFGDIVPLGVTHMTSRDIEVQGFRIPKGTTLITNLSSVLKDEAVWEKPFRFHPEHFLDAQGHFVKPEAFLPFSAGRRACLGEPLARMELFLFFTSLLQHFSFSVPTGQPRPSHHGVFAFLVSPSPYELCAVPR
Sequence of Voltage-gated inwardly rectifying potassium channel KCNH2 (Homo sapiens) (Q12809 whole entry, looked up): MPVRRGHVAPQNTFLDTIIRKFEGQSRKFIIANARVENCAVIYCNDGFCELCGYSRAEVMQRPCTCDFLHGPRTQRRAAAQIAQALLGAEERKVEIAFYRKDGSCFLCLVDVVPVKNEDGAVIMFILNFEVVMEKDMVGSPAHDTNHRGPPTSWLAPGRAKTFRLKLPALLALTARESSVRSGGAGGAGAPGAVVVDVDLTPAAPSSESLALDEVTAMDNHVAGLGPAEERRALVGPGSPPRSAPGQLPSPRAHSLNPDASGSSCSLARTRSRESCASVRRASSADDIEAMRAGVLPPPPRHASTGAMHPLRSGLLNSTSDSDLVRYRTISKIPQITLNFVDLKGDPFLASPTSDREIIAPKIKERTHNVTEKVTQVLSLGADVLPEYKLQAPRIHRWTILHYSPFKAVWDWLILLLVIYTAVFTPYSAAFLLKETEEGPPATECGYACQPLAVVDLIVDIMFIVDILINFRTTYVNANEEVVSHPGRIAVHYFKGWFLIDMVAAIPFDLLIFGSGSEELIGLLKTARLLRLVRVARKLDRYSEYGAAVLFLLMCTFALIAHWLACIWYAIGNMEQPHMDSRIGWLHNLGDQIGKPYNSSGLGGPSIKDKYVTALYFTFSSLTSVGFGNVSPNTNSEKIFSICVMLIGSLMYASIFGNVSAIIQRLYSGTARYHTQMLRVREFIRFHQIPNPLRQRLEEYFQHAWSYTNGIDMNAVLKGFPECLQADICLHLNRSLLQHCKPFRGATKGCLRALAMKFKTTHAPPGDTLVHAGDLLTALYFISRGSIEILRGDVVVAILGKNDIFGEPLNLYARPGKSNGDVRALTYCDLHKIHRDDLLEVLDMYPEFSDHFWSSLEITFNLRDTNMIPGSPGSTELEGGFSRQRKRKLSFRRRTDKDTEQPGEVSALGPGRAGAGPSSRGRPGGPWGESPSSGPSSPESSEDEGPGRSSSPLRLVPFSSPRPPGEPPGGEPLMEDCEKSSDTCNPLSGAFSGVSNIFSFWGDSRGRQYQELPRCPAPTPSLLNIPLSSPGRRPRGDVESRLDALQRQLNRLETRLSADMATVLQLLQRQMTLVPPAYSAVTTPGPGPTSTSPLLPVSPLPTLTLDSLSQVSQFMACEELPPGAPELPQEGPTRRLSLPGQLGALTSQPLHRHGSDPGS
Sequence of Cytochrome P450 1A2 (Homo sapiens) (P05177 whole entry, looked up): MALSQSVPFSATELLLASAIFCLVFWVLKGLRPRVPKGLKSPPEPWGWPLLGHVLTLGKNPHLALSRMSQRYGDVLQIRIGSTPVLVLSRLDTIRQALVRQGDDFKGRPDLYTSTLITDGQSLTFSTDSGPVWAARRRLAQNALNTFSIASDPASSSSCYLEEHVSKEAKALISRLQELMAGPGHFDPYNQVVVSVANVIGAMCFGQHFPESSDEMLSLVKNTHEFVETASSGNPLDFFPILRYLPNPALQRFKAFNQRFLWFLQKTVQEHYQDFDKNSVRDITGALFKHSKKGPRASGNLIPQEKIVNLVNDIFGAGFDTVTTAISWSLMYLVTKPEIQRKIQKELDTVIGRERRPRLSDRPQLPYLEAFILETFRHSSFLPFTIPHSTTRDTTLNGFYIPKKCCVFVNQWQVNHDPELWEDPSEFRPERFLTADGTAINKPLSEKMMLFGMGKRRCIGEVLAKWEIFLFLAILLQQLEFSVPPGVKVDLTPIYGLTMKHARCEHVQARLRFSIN

As for `CCCCC(CC)COC(=O)COc1ccc(Cl)cc1C` (stereo not given), the Potency entry in assay [1], in assay [2], in assay [3], in assay [5], in [6] and in assay [9] was “inactive” throughout. Moreover, the result in assay [4] was inactive. The Potency is 8.94 µM (active) in [7], 12.6 µM (active) in assay [8] and 8.94 µM (active) in assay [10].

For `CC(C)CCCCCCOC(=O)CCCCC(=O)OCCCCCCC(C)C`, the Potency entry in assay [1], in assay [3], in assay [11], in [5], in [6] and in assay [7] was “inactive” in each case. Moreover, the Potency result in assay [9] and in assay [10] was “inactive” throughout. The call in assay [4] was inactive. Moreover, the Potency in assay [8] is 35.6 µM (active).

For the compound `C=CC(C)=CCC=C(C)C`, the Potency entry in [1], in assay [2], in assay [3], in assay [11], in assay [6] and in assay [9] was “inactive” each time. The call in assay [4] was inactive. In assay [12], the Potency is 63.3 µM (active).

Take `CCCOC(=O)c1ccc(N)cc1`: the Potency entry in [1], in [2], in assay [3], in assay [5], in assay [14] and in assay [15] was “inactive” each time. Moreover, the Potency result in assay [9] was “inactive”. In addition, the outcome in [4] was inactive. In addition, the max activation in assay [13] is 14.2%. Further, the Potency in assay [8] is 6.45 µM (active).

Regarding `OCCSc1ccccc1`, the Potency result in [1], in [2], in [3], in assay [5], in assay [6] and in assay [7] was “inactive” throughout. The Potency entry in [12], in assay [9] and in assay [10] was “inactive” in each case. For the same compound, the call in assay [4] was inactive. The Potency in [8] is 39.9 µM (active).

As for `CC1=CC(O)CC(C)(C)C1` (stereo not given), the Potency entry in assay [1], in assay [3], in assay [11], in assay [5], in assay [6] and in assay [7] was “inactive” throughout. Moreover, the Potency entry in [12], in assay [8], in assay [9] and in assay [10] was “inactive” each time. Also, in assay [4], the result was inactive.
